# Data: the supplement of paper PMC4380459
# System: tubulin (bovine brain)
# Test: tubulin polymerization end-point dOD, fold change relative to DMSO vehicle; higher = more polymerization (stabilization)
# Details: 50 µM; 60 min; 37 °C
# Description: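 In-vitro tubulin polymerization assay (Cytoskeleton HTS kit) with 4 mg/ml bovine brain tubulin in G-PEM buffer and compound at 50 uM (0.5% DMSO). Turbidity was read at 340 nm every minute for 1 h at 37 C. The end-point change in OD (dOD) was converted to % fold change relative to the DMSO vehicle (0%), and runs were scaled using DMSO and Taxol controls. The paper calls >20% an effect, 20-40% weak and >40% strong; positive values mean stabilization, negative values destabilization. Scale: negative = destabilization.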
row,Structure (SMILES),tubulin polymerization end-point dOD
1,O=C(Nc1ccc2c(c1)OCCO2)C(=O)Nc1cccc2cccnc12,76%
2,COc1ccc(NC(=O)CSc2nc3cc4c(cc3cc2C#N)OCO4)c(OC)c1,23.6%
3,Cc1ccc(C)c(NC(=O)CSc2nc3cc4c(cc3cc2C#N)OCO4)c1,52.6%
4,COc1cc2c(cc1OC)C(c1cccs1)[NH+](CC(O)c1ccccc1)CC2 (stereo not given),-40.4%
5,COc1cc(-c2onc3ccc(Cl)cc23)cc(OC)c1OC,95.2%
6,CCc1cc2cc(OC)ccc2nc1SCC(=O)Nc1cc(C)ccc1OC,-2.45%
7,COc1cccc(N2CCN(C(=O)c3cn(-c4ccccc4)nc3-c3cccnc3)CC2)c1,-111%
8,Cc1ccc(NC(=S)N(Cc2cc3ccc(C)cc3[nH]c2=O)CC2CCCO2)cc1 (stereo not given),97.9%
9,COc1ccc2nc(/C=C/c3cccnc3)sc2c1,-29.9%
10,CC(=O)c1c(C)oc2c1cc(NS(=O)(=O)c1ccc(Cl)cc1)c1ccccc12,2.59%
11,C=CCc1ccccc1OCC(=O)N/N=C\c1ccc(Cl)cc1,-25.9%
12,Cc1cc2c(cc(C(=O)OCC(=O)NCc3ccco3)n2C)s1,39.4%
13,O=C(Nc1ncc(Cc2ccccc2)s1)c1cc(Br)c[nH]1,2.89%
14,CC(=O)N1c2ccc(NC(=O)c3cc4cccc(C)c4nc3C)cc2CC1C (stereo not given),0.65%
15,N#Cc1cc2cc3c(cc2nc1SCC(=O)Nc1ccccc1Cl)OCCO3,17.2%
16,Cc1cccc2cc3c(N)c(C(=O)Nc4ccccc4N4CCOCC4)sc3nc12,411%
17,CC1Oc2nc3ccccc3cc2CN(Cc2ccc(F)cc2)C1=O (stereo not given),3.19%
18,O=C(c1cccnc1N1CCCC1)N1CC=C(c2c[nH]c3ccccc23)CC1,-49.4%
19,COc1ccc(NC(=O)N(Cc2cc3ccc(C)c(C)c3[nH]c2=O)CC2CCCO2)cc1 (stereo not given),33.3%
20,COc1ccc(Cc2cnc(NC(=O)c3sc4ccccc4c3Cl)s2)cc1,169%

row,Structure (SMILES),tubulin polymerization end-point dOD
1,O=c1[nH]c(/C=C/c2ccccc2)nc2sc3c(c12)CCCCC3,16.8%
2,COc1ccc(CNc2c(-c3ccccc3O)nc3cnccn23)cc1,0.31%
3,O=C1NC(c2c(-c3ccccc3)[nH]c3ccccc23)Nc2ccccc21 (stereo not given),-92.1%
4,COc1ccc(CCNC(=O)CSc2nc3cc4c(cc3cc2C)OCO4)cc1OC,-49.9%
5,O=C(Nc1ccc(Cl)cc1)N(Cc1cc2cc3c(cc2[nH]c1=O)OCCO3)CC1CCCO1 (stereo not given),-20.7%
6,Nc1cccc2c1C(=O)c1cccc(NC(=O)c3ccccc3)c1C2=O,24.7%
7,O=c1[nH]c(CSc2nnc(C3CC3)n2C2CC2)nc2sc(-c3ccccc3)cc12,31.8%
8,Cc1cc2cc3c(cc2nc1SCC(=O)Nc1ccccc1C(F)(F)F)OCO3,-12.8%
9,CC(C)n1ncc2cc(C(=O)Nc3cccc4c3CCCC4)cnc21,-23.5%
10,COc1ccc2cc(CN(CC3CCCO3)C(=O)Nc3ccc(Cl)cc3)c(=O)[nH]c2c1 (stereo not given),-0.367%
11,C/C(=N\NC(=O)c1cccc(F)c1)c1ccc(Br)s1,9.02%
12,Cc1csc(NC(=O)CSc2nnc(-c3cccnc3)n2-c2ccccc2C)n1,-45.1%
13,Cc1ccc(/C=N\NC(=O)COc2ccccc2Br)c(C)c1,-56.5%
14,COc1ccccc1NC(=S)N(Cc1ccccc1)Cc1cc2ccc(C)cc2[nH]c1=O,272%
15,Cc1cc2ccccc2n2c(=O)n(CC(C)NC(=O)c3cnn(C)c3C)nc12 (stereo not given),-1.81%
16,Cc1cnc(C(=O)Nc2ncc(Cc3ccc(C)c(Cl)c3)s2)cn1,-19.2%
17,CCc1ccc2nc(SCC(=O)Nc3ccccc3C)c(C)cc2c1,-20.5%
18,COc1cc(CNc2ccc(Br)cc2)cc(OC)c1OC,-37.3%
19,CCC1c2ccsc2CC[NH+]1Cc1ccc(N2CCCC2=O)cc1 (stereo not given),-43.7%
20,Cc1ccc2nc(NC(=O)c3cc(Br)c[nH]3)sc2c1,-51.9%
